# The list is a sample of the results.
# aSyn UTR act = Activators working through SNCA 5'UTR binding (MLPCN) | alpha-synuclein 5'UTR reporter, activators screen | activity score, % (tested at 7.5 µM), hits read low | actives 7.1% (n = 300,000); in the data active = activity score below about -60%
# * = called active by the depositor.
SMILES,aSyn UTR act
Fc1ccc(CSc2nnc3ccccn23)c(Cl)c1,-92*
Oc1csc(Cc2nc(-c3ccccc3F)cs2)n1,-169*
Cc1cccc(NC(=O)c2ccccc2OCC(=O)c2ccc(F)cc2)c1,30
c1ccc(-n2nnc(-c3cccnc3)n2)cc1,-162*
COc1ccccc1/C=C/C=N/NC(=O)c1cnccn1,-69*
c1ccc(CSc2nnc(Cc3ccccc3)o2)cc1,-71*
O=C(O)c1ccc(-c2nnc(-c3cccc(Br)c3)o2)cc1,-202*
CCOCCCn1c(SCc2nc3ccccc3s2)nc2ccccc2c1=O,-78*
Cc1cccc(OCC(=O)Nc2cccc(O)c2)c1,-162*
CCOC(=O)c1sc(NC(=O)c2cc3ccccc3o2)nc1C,-113*
Cn1c(=O)oc2cc(NC(=O)CCl)ccc21,-107*
Cc1ccc(C2Nc3ccc4ccccc4c3C3=C2C(=O)CC(C)(C)C3)o1 (stereo not given),-73*
Oc1cccc(/C=N/Nc2ccc(Cl)nn2)c1,-171*
O=c1[nH]c(/C=C/c2ccccc2Cl)nc2ccccc12,-265*
Fc1ccc2nc3[nH]c4ccccc4c3nc2c1,-161*
Cc1nn(-c2ccccc2)c2sc(C(=O)N3CCCCC3)cc12,-68*
Cn1c(=O)c(C(=O)NC2CCCCCCC2)c(O)c2ccccc21,-166*
Cc1cc2nc(-c3ccc(SCC(=O)NC(C)C)nc3)[nH]c2cc1C,-134*
CCCCN1CCc2c1nc1ccc(Br)cc1c2N,-65*
COc1ccc(/C=C/C(=O)c2ccc(Cl)s2)cc1O,-147*
c1ccc2c(c1)CCN(c1nc3cc4c(cc3s1)OCO4)C2,-122*
O=c1[nH]c(/C=C/c2ccc(Br)cc2)nc2ccccc12,-169*
O=C(Nc1nnc(-c2ccccc2)s1)c1ccccc1F,-152*
Fc1ccc(-c2csc(Nc3ccccn3)n2)c(F)c1,-102*
N#CC1(c2ccc(NC(=O)c3ccccc3)cc2)CCCC1,-89*
SMILES,aSyn UTR act
Cc1cc(N2Cc3ccccc3C2)ccc1C=O,-96*
O=C(CC(=O)c1ccccc1)Nc1ccccc1C(F)(F)F,-63*
O=C(Nc1ccn(Cc2ccccc2)n1)c1ccc(F)cc1,-120*
CCOc1ccc(N/C=C/C(=O)c2ccc3ccccc3c2)c([N+](=O)[O-])c1,-159*
C#CC[N+](C)(C)CCCCCCCCCC,75
NC(=O)Cn1nnc(-c2ccc(NC(=O)c3ccc(F)cc3)cc2)n1,-73*
O=C(Nc1c(F)cc(F)cc1Br)c1cc(-c2ccc(O)cc2)on1,-101*
CCCC(NCC(O)COc1ccc(-c2ccccc2)cc1)c1ccccc1 (stereo not given),83
Cc1ccc(-c2nnc3c(C(F)(F)F)nc4ccccc4n23)cc1,71
CCC(=O)C1CCCN(C(=O)CCc2nnc(C3(c4ccc(Cl)cc4)CCC3)o2)C1 (stereo not given),-62*
O=C(Nc1ccc(Cl)c([N+](=O)[O-])c1)c1ccc2c(c1)OCCO2,-133*
Cc1cc(NC(=O)c2ccc(NC(=O)C3CCCO3)cc2)ccc1Br (stereo not given),-121*
N#C/C(=C\c1ccc([N+](=O)[O-])cc1)c1ccccn1,-121*
O=C(CCc1ccccc1)n1nc(-c2ccccc2)nc1NCc1ccco1,-67*
Cc1nonc1OCCCNc1ccc([N+](=O)[O-])cc1Cl,-84*
O=C(NCCc1ccccc1)c1ccco1,-85*
CC(C)(C)c1ccc(Cn2cnc(-c3ccc([N+](=O)[O-])cc3)c2)cc1,-119*
Cc1cccnc1NC(=S)NC(=O)/C=C/c1ccco1,-89*
COC1=C(Nc2ccc(C)cc2)C(=O)c2ccccc2C1=O,-156*
Cc1sc2c(c1C)CN(Cc1ccncc1)CN2C(=O)c1ccco1,-93*
COc1ccc(C2CC(c3ccccc3OC(C)=O)=NN2C(C)=O)cc1 (stereo not given),-79*
COc1ccccc1NC(=O)/C=C/c1ccc2c(c1)OCO2,-167*
C=C1C(=O)C=C2CN(C(=O)c3ccccc3)[C@@](Cc3ccc(F)cc3)(C(=O)OC)[C@@H]12,56
CC(=O)c1ccc(NC(=O)C(C)NCc2ccccc2Cl)cc1 (stereo not given),-78*
CCOC(=O)c1ccc(S(=O)(=O)NCCN(CC)CC)cc1,52
SMILES,aSyn UTR act
Cc1ccccc1OC(C)C(=O)Nc1ccc2c(c1)OCCO2 (stereo not given),-71*
O=C(O)c1cccc(NC(=S)N/N=C/c2cccc(O)c2)c1,58
Cc1nc2ccc(C(=O)Nc3cccc([N+](=O)[O-])c3)cc2s1,-127*
Cn1c(/C(C#N)=C(\O)c2ccc(Cl)s2)nc2ccccc21,-80*
COc1cc([C@@H]2c3cc4c(cc3[C@H](O)[C@H]3COC(=O)[C@H]23)OCO4)cc(OC)c1OC,95
O=C1OC2(CCCCC2)OC(=O)C1=CNc1ccc2c(c1)OCO2,-83*
CCNC(=S)N/N=C/c1sccc1C,-71*
COc1ccc2nc(NC(=O)C3COc4ccccc4O3)sc2c1 (stereo not given),-80*
COc1ccc(C(=O)Nc2ccc3nc(C)sc3c2)cc1OC,-101*
O=C(/C(=C(\[O-])c1ccccc1)[n+]1ccc2ccccc2c1)c1ccc(Cl)cc1,-63*
O=C(N/N=C/c1cc(Br)ccc1O)C(=O)Nc1ccccc1OC(F)(F)C(F)F,82
COCC(=O)Nc1c(C(=O)Nc2ccc3c(c2)OCCO3)oc2ccccc12,-72*
COc1ccc(/C(N)=N/OC(=O)c2ccc3c(c2)OCO3)cc1OC,-87*
COc1ccccc1NC(=O)C(=O)Nc1ccccn1,-167*
CC(C)CNC(=O)c1cc(-c2ccc3c(c2)OCO3)on1,-100*
Nn1c(SCc2ccc(F)cc2)nnc1-c1ccccn1,-68*
O=C(CC(Nc1ccccc1)C(=O)O)c1ccccc1 (stereo not given),-124*
COc1ccc2oc(=O)c(-c3nc4ccccc4o3)cc2c1,-184*
N#CCC(=O)N/N=C\c1ccccc1OC/C=C/c1ccccc1,-166*
Cc1c(CCOC(=O)CC23CC4CC(CC(C)(C4)C2)C3)sc[n+]1CC(=O)c1ccccc1,-65*
Cc1ccc(N/N=C(\C#N)C(=N)N2CCCCC2)cc1,-91*
O=C(CSc1ccc(-c2ccccc2)nn1)c1cccs1,-94*
Cc1ccc2nc(-c3ccc(NS(=O)(=O)c4ccccc4)cc3)sc2c1,-85*
CC(=O)Nc1ccc(/C=C/c2ccc3cccc([N+](=O)[O-])c3n2)cc1,-112*
O=C(Nc1ccc(Cl)cc1)c1ccc2c(=O)n3c(nc2c1)CCCCC3,-120*
SMILES,aSyn UTR act
O=C(c1cc(-c2ccccc2)on1)N1CCCc2ccccc21,-100*
NC(=O)C1CCN(c2ccc3c(c2)S(=O)(=O)c2ccccc2C3=O)CC1,-63*
Cc1ccc2cc(NC(=O)c3ccc(C(C)(C)C)cc3)ccc2n1,-63*
CC(C)c1ccc(O)c(NC(=S)NC(=O)c2ccc3c(c2)OCO3)c1,-124*
COc1ccc(-c2nc(C#N)c(NCc3ccco3)o2)cc1,-182*
O=C(N/N=C/c1ccc2nccnc2c1)c1ccccc1O,-150*
Cc1nc2ccc(-c3nc4ccccc4o3)cc2[nH]1,-73*
Nc1cc(-c2ccc(Br)cc2)[nH]n1,-90*
CCOc1ccc2nc(SCC(=O)c3cccs3)sc2c1,-122*
CSc1cccc(NC(=S)Nc2ccc(F)cc2)c1,-196*
Nc1nc2ccccc2n1/N=C/c1ccc([N+](=O)[O-])s1,83
CC(C)C(=O)NC(c1ccco1)c1ccc2cccnc2c1O (stereo not given),63
Cc1cc(/C=C(\C#N)c2nc3ccccc3[nH]2)c(C)n1C,-224*
O=C1C=C(Nc2ccc(O)cc2)C(=O)c2ccccc21,67
Oc1ccccc1-c1cc(-c2ccco2)[nH]n1,-256*
CCCNC(=O)COCc1cc(-c2ccc3c(c2)OCO3)on1,-66*

# Assay outcomes from PubChem BioAssay.
